Data: paper PMC7819943, “Rice protein-binding microarrays: a tool to detect cis-acting elements near promoter regions in rice”
Over roughly 68,000 sequences, “fluorescence intensity (a.u.)” has its median near 9,100; the highest 2% begin near 16,000. The sample holds the highest values, similar sequences and a random draw of the others, so the mix is not that of the screen.

target: OsWRKY34 (Oryza sativa, UniProt Q0JBA9 1-250); assay: protein-binding microarray (RPBM); PBS, 2% BSA, 51.3 ng/ul salmon testes DNA, 50 uM zinc acetate, 200 nM TF, 25 C, 1 h; high values mean tight binding; settings: protein: recombinant; tags: N-terminal polyhistidine and DsRed monomer fusion (pET32a); label: CyDye5-dUTP incorporated in the synthesized complementary strand; 3' TTTTT single-stranded linker to array surface; dsDNA, one strand shown
Sequence (Q0JBA9 entry or part of it): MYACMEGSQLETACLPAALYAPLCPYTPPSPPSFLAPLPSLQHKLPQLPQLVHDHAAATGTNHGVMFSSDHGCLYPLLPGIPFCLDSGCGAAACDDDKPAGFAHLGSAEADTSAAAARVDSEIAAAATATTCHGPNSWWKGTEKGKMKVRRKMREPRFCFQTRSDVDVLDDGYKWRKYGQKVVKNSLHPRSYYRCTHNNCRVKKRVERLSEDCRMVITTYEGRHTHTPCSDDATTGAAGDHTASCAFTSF
Summary of the method: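 The binding signal for each feature is its fluorescence intensity in arbitrary units. An Axon 4000B scanner was used to read a custom Agilent array that had been made double-stranded with Cy5-dUTP primer extension, blocked with 2% BSA, incubated at 25 °C for 1 h with 200 nM protein in PBS, 2% BSA, salmon testes DNA and 50 µM zinc acetate, and washed. The protein was an N-terminal polyhistidine–DsRed transcription factor fusion from E. coli BL21-CodonPlus, purified on Ni–NTA.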

Sequence | binding signal
CGTACGCGCCCACGCCCACTCCCACGCCTTCGCGCGCGCGCGGAGTCACCTAGTGCAG | 9220 fluorescence intensity (a.u.)
ATCAAACCACTTCCATCTCTCAATTCTCAAGCACACACACCGGAGTCACCTAGTGCAG | 8310 fluorescence intensity (a.u.)
CACACACTCTCCGGTTTTTTTTTCCTTTTCATTTTTTTCTCGGAGTCACCTAGTGCAG | 28000 fluorescence intensity (a.u.)
CTGTTGTTCTGTATATTGTGGTGGGTGTTGATTTGCGGGTCGGAGTCACCTAGTGCAG | 12800 fluorescence intensity (a.u.)
TTGGTGGTTGGTGGGGAGCGTGGAGATGGCGGGGCTGTCCCGGAGTCACCTAGTGCAG | 22200 fluorescence intensity (a.u.)
GGCTGGTTTGGTTTGTGGCTAAAATTGGCCTTACCAATTTCGGAGTCACCTAGTGCAG | 10500 fluorescence intensity (a.u.)
CATCATACAGTAACAGCACAAGCACACACTACACGCACTCCGGAGTCACCTAGTGCAG | 8640 fluorescence intensity (a.u.)
CCCCATTCACTTCCACAGACAAGTAGCATCACCTTTCAGTCGGAGTCACCTAGTGCAG | 8710 fluorescence intensity (a.u.)
AGAGTTTGGCATACTCCTACGTATCATTGTCGACCTTTAGCGGAGTCACCTAGTGCAG | 8340 fluorescence intensity (a.u.)
TTCTTGGCTTGGCTCCTCTGGTGTTCTTGTGCTCTGGGTTCGGAGTCACCTAGTGCAG | 9970 fluorescence intensity (a.u.)
TGTGAGTAGTTTGTGGTTGGGAGTGTAACGGGTGGGGTGGCGGAGTCACCTAGTGCAG | 16900 fluorescence intensity (a.u.)
ATATATATATATATATATATATATATATATAGTGGAATGACGGAGTCACCTAGTGCAG | 12300 fluorescence intensity (a.u.)
ATCTTCTATTCACGGCTTGCCATCTGTGCACTGTAATTTTCGGAGTCACCTAGTGCAG | 9850 fluorescence intensity (a.u.)
ATTTTCAAAATATTTGACACTGTTGACTTTTTAGTACATACGGAGTCACCTAGTGCAG | 9840 fluorescence intensity (a.u.)
CAGTTTCCACCCTGGGTGGGGTGGGGCCCACCTGTCGGGGCGGAGTCACCTAGTGCAG | 9940 fluorescence intensity (a.u.)
GGACTGCTCCACCATTTTTAGTCCCGGTTGGTAATACCAACGGAGTCACCTAGTGCAG | 8570 fluorescence intensity (a.u.)
GGGTTGGTTCCTGCCTCTCGAGTCTCAGCAAGTGTGTCACCGGAGTCACCTAGTGCAG | 11500 fluorescence intensity (a.u.)
GTGTTTTGCAAGGTTGTTTCTTTACCTTATCTATATACATCGGAGTCACCTAGTGCAG | 9790 fluorescence intensity (a.u.)
TGGCGTGGTCTCGTCTCTTCGTCTTCGGGTGTGCTCACCGCGGAGTCACCTAGTGCAG | 9650 fluorescence intensity (a.u.)
GATAGTGTCCCACGCATGCGTCCACGAGTCCTCGACGCAACGGAGTCACCTAGTGCAG | 9120 fluorescence intensity (a.u.)
CTGAAGATTGGATCTAAACTTTGTATCTAAACACAGCCATCGGAGTCACCTAGTGCAG | 64300 fluorescence intensity (a.u.)

Sequence | binding signal
ACAAATCCTGGTCATTTCTTGACCGTATGAATTCTAGAAACGGAGTCACCTAGTGCAG | 9650 fluorescence intensity (a.u.)
CTCGTCGTCTCCTCCGCTCCTTGCGCCATCTCGCGGCTGACGGAGTCACCTAGTGCAG | 11500 fluorescence intensity (a.u.)
TTGGTCGCATTTCGGGTGGTGGTGGTGGTGGTGGTGGTGGCGGAGTCACCTAGTGCAG | 13200 fluorescence intensity (a.u.)
TCCCAAACCCCGCGCCGCCTCTTACCGCTTCGCGTCAGCTCGGAGTCACCTAGTGCAG | 8490 fluorescence intensity (a.u.)
TTTTAATGTATGACGCTGTTGACTTTTTATCCAACGTTTGCGGAGTCACCTAGTGCAG | 16400 fluorescence intensity (a.u.)
ATTGATTGATTGGTTGGTTGGTTGGTTGGGTTGATCGATGCGGAGTCACCTAGTGCAG | 20300 fluorescence intensity (a.u.)
AATCTGACTGAAGTATGTACTTTGTGTTGACCAATTTGGCCGGAGTCACCTAGTGCAG | 10200 fluorescence intensity (a.u.)
TCATTCATATTATTTATTATTTAGTTGTTTGACTTTTTTTCGGAGTCACCTAGTGCAG | 9600 fluorescence intensity (a.u.)
GCCATGGGGTTGACTCTCTGGGTGTTCTTGGTTTCTTGGCCGGAGTCACCTAGTGCAG | 10500 fluorescence intensity (a.u.)
TTTCTTCATTTCATGATTGTATATTCTGGTGTTTTTGTGGCGGAGTCACCTAGTGCAG | 9250 fluorescence intensity (a.u.)
CACTACCTCAGTATTCTCTACTACTACTCTTTTCTCAGAGCGGAGTCACCTAGTGCAG | 8470 fluorescence intensity (a.u.)
TAGGGTTTGGTTGGGTTTTTGGGTGTTTTCAGACGGAGAGCGGAGTCACCTAGTGCAG | 12800 fluorescence intensity (a.u.)
TCCTCATGCCTCTTTTTCCTCCTCCTTCCTTCTCTCATTCCGGAGTCACCTAGTGCAG | 10200 fluorescence intensity (a.u.)
TCCACATCATCCGACCAACTCTACCAGCCATTCCACCCGCCGGAGTCACCTAGTGCAG | 9160 fluorescence intensity (a.u.)
CGCGCCATCTCCATGTCATCGTCGTCGTCTGTGTCCCCTTCGGAGTCACCTAGTGCAG | 10700 fluorescence intensity (a.u.)
CAATTTCCATGGTTTTCTTAGCATTCTCGTCTCTAGTATTCGGAGTCACCTAGTGCAG | 9610 fluorescence intensity (a.u.)
GAGTGACATTTGGGGTGGTTTTTGCAATTTTCTCTAAATTCGGAGTCACCTAGTGCAG | 13000 fluorescence intensity (a.u.)
AATGTATGACGCCGTTGACTTTTTGACCAACGTTTGACTACGGAGTCACCTAGTGCAG | 36100 fluorescence intensity (a.u.)
TCGGTTTTTACTGCTTCCATCAGACGTCGGTCTGTTTTCGCGGAGTCACCTAGTGCAG | 9470 fluorescence intensity (a.u.)
TGCGGCTTTGATTTGCGGGGTTCACACACGAGTAATTGCACGGAGTCACCTAGTGCAG | 10900 fluorescence intensity (a.u.)
CGCCTCGACGGGTTTGGATCTCGGGGTGGGATTAGAGGGGCGGAGTCACCTAGTGCAG | 12900 fluorescence intensity (a.u.)
